Data published in the supplement of paper PMC10849652.
Targets with a hit are over-represented here; the source holds about 8,800 in all. About 0.5% of all pairs of compound and target were hits.

Assays:
Test in all cases: log2 fold change, soluble protein after heating vs DMSO (PISA); higher = thermal stabilisation; K562 lysate, 10 uM; active = over 0.2 and 3.5 SD of the protein, either way, in both replicates (recomputed)
alvocidib = compound: CN1CC[C@H](c2c(O)cc(O)c3c(=O)cc(-c4ccccc4Cl)oc23)[C@H](O)C1 [alvocidib]
In short: (§1)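 A 30 min treatment with 10 μM compound was applied to crude K562 extract at 1 mg/mL protein in PBS pH 7.4 with 1 mM MgCl2. Heating for 3 min spanned 48°C-58°C, after which aliquots were pooled, adjusted to 0.5% NP-40 at 4°C and spun at 21,000xg for 90 min. TMTpro 16plex LC-MS/MS of the supernatant, with channel sums equalised, gave values recorded as log-two fold change in thermal stability against solvent controls, from duplicates.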

Tubastatin A = compound: CN1CCc2c(c3ccccc3n2Cc2ccc(C(=O)NO)cc2)C1 [Tubastatin A]
In short: as §1

[1] = compound: CNC(=O)C1=CC=CC=C1NC2=NC(=NC=C2Cl)NC3=C(C=C(C=C3)N4CCOCC4)OC
In short: as §1

defactinib = compound: CNC(=O)c1ccc(Nc2ncc(C(F)(F)F)c(NCc3nccnc3N(C)S(C)(=O)=O)n2)cc1 [defactinib]
In short: as §1

[2] = compound: CNc1nc(-c2ccc3c(N)n[nH]c3c2)cc(N2C[C@@H](C(=O)NC3CCCCC3)CC[C@H]2C)n1
In short: as §1

encorafenib = compound: COC(=O)N[C@@H](C)CNc1nccc(-c2cn(C(C)C)nc2-c2cc(Cl)cc(NS(C)(=O)=O)c2F)n1 [encorafenib]
In short: as §1

[3] = compound: COC(=O)[C@H](CCSC)NC(=O)C1=C(C=C(C=C1)NC[C@H](CS)N)C2=CC=CC=C2
In short: as §1

alisertib = compound: COc1cc(Nc2ncc3c(n2)-c2ccc(Cl)cc2C(c2c(F)cccc2OC)=NC3)ccc1C(=O)O [alisertib]
In short: as §1

[4] = compound: COc1cc2nc(-c3cc(F)ccc3O)nc(N[C@@H]3CNC[C@H]3C(C)(C)O)c2cc1OC
In short: as §1

gefitinib = compound: COc1cc2ncnc(Nc3ccc(F)c(Cl)c3)c2cc1OCCCN1CCOCC1 [gefitinib]
In short: as §1

lapatinib = compound: CS(=O)(=O)CCNCc1ccc(-c2ccc3ncnc(Nc4ccc(OCc5cccc(F)c5)c(Cl)c4)c3c2)o1 [lapatinib]
In short: as §1

pictilisib = compound: CS(=O)(=O)N1CCN(Cc2cc3nc(-c4cccc5[nH]ncc45)nc(N4CCOCC4)c3s2)CC1 [pictilisib]
In short: as §1

crizotinib = compound: C[C@@H](Oc1cc(-c2cnn(C3CCNCC3)c2)cnc1N)c1c(Cl)ccc(F)c1Cl [crizotinib]
In short: as §1

[5] = compound: C[C@H](C1=CC=C(C=C1)C(=O)NC2=C3C=CNC3=NC=C2)N
In short: as §1

duvelisib = compound: C[C@H](Nc1ncnc2nc[nH]c12)c1cc2cccc(Cl)c2c(=O)n1-c1ccccc1 [duvelisib]
In short: as §1

gandotinib = compound: Cc1cc(Nc2cc(CN3CCOCC3)c3nc(C)c(Cc4ccc(Cl)cc4F)n3n2)n[nH]1 [gandotinib]
In short: as §1

tozasertib = compound: Cc1cc(Nc2cc(N3CCN(C)CC3)nc(Sc3ccc(NC(=O)C4CC4)cc3)n2)n[nH]1 [tozasertib]
In short: as §1

doramapimod = compound: Cc1ccc(-n2nc(C(C)(C)C)cc2NC(=O)Nc2ccc(OCCN3CCOCC3)c3ccccc23)cc1 [doramapimod]
In short: as §1

bafetinib = compound: Cc1ccc(NC(=O)c2ccc(CN3CC[C@H](N(C)C)C3)c(C(F)(F)F)c2)cc1Nc1nccc(-c2cncnc2)n1 [bafetinib]
In short: as §1

[6] = compound: Cc1cccc(CC(=O)N2CCc3c2ccc(-c2cn(C)c4ncnc(N)c24)c3F)n1
In short: as §1

Measured: log2 fold change

PTPN2 (UniProt P17706)
UniProt P17706, sequence (P17706 whole entry, looked up): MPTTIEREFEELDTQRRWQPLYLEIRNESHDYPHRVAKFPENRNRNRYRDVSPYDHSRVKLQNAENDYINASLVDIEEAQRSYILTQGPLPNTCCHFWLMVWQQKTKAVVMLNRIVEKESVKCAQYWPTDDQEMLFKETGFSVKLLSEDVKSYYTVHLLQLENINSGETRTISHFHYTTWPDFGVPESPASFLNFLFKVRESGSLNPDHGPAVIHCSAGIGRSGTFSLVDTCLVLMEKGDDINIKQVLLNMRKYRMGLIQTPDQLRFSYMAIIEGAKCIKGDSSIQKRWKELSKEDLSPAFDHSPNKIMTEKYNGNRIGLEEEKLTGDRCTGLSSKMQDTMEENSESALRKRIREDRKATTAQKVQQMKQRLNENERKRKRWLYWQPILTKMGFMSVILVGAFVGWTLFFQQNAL
inactive: alvocidib -0.036 | Tubastatin A -0.115 | [1] 0.049 | defactinib -0.008 | [2] 0.005 | encorafenib -0.035 | [3] 0.053 | alisertib 0.052 | [4] -0.006 | gefitinib -0.006 | lapatinib -0.016 | pictilisib -0.01 | crizotinib -0.074 | [5] -0.084 | duvelisib -0.042 | gandotinib -0.013 | tozasertib -0.037 | doramapimod -0.012 | bafetinib -0.077 | [6] 0.071

PMPCA (UniProt Q10713)
inactive: alvocidib -0.006 | Tubastatin A 0.049 | [1] -0.045 | defactinib 0.004 | [2] -0.004 | encorafenib 0.001 | [3] 0.04 | alisertib -0.03 | [4] 0.003 | gefitinib -0.02 | lapatinib -0.02 | pictilisib -0.043 | crizotinib -0.048 | [5] -0.053 | duvelisib 0.053 | gandotinib -0.004 | tozasertib 0.016 | doramapimod 0.079 | bafetinib 0.046 | [6] 0.025

PRMT7 (UniProt Q9NVM4)
UniProt Q9NVM4, sequence (Q9NVM4 whole entry, looked up): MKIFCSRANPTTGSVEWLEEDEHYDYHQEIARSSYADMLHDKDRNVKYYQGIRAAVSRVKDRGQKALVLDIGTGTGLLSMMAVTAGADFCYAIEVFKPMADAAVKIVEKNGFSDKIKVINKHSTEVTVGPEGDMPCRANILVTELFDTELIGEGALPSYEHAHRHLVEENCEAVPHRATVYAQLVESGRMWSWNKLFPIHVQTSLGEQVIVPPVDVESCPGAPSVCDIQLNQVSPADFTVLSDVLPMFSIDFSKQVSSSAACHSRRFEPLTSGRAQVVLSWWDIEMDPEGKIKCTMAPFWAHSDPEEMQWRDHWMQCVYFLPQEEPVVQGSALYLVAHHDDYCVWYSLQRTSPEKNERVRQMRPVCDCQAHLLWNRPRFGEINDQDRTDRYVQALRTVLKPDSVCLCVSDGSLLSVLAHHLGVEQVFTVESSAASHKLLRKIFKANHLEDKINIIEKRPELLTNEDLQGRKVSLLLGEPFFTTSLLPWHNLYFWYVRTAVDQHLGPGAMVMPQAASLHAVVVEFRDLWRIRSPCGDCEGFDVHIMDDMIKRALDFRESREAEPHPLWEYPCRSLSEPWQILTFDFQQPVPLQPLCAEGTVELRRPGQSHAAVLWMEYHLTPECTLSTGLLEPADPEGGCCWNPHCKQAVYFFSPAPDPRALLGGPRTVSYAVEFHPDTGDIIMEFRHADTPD
active: [3] 0.286
inactive: alvocidib 0.017 | Tubastatin A -0.069 | [1] 0.024 | defactinib -0.047 | [2] 0.002 | encorafenib 0.012 | alisertib -0.015 | [4] 0.007 | gefitinib 0 | lapatinib -0.006 | pictilisib 0 | crizotinib 0.025 | [5] -0.014 | duvelisib 0.035 | gandotinib -0.045 | tozasertib 0.039 | doramapimod -0.025 | bafetinib -0.01 | [6] -0.008

PRMT8 (UniProt Q9NR22)
UniProt Q9NR22, sequence (Q9NR22 whole entry, looked up): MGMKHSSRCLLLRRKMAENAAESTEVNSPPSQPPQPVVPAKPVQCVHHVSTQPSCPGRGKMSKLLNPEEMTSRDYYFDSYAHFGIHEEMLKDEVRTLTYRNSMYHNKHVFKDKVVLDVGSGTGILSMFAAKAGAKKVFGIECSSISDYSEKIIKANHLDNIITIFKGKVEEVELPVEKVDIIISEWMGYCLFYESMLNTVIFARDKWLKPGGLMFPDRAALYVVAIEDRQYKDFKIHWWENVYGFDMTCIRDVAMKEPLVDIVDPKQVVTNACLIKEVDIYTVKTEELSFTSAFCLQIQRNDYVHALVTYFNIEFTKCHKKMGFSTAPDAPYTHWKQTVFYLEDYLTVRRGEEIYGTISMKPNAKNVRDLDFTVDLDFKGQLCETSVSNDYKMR
active: [5] -0.256
inactive: alvocidib -0.11 | Tubastatin A -0.019 | [1] 0.001 | defactinib -0.103 | [2] -0.005 | encorafenib -0.002 | [3] 0.004 | alisertib -0.01 | [4] 0.016 | gefitinib 0.034 | lapatinib -0.011 | pictilisib 0.004 | crizotinib -0.037 | duvelisib 0.012 | gandotinib 0.071 | tozasertib 0.008 | doramapimod -0.001 | bafetinib -0.112 | [6] 0.168

PPP1R8 (UniProt Q12972)
inactive: alvocidib -0.095 | Tubastatin A 0.028 | [1] -0.025 | defactinib -0.003 | [2] 0.044 | encorafenib 0.028 | [3] -0.049 | alisertib 0.022 | [4] -0.012 | gefitinib -0.05 | lapatinib 0.025 | pictilisib -0.008 | crizotinib 0.021 | [5] -0.236 | duvelisib -0.035 | gandotinib 0.108 | tozasertib -0.014 | doramapimod -0.011 | bafetinib -0.01 | [6] 0.091

PRPF6 (UniProt O94906)
active: [3] 0.22
inactive: alvocidib 0.006 | Tubastatin A -0.096 | [1] 0.01 | defactinib 0.025 | [2] -0.011 | encorafenib 0.024 | alisertib 0.008 | [4] 0.009 | gefitinib -0.016 | lapatinib -0.008 | pictilisib 0.009 | crizotinib -0.06 | [5] -0.023 | duvelisib -0.023 | gandotinib -0.08 | tozasertib 0.023 | doramapimod 0.064 | bafetinib -0.056 | [6] 0.031

PEF1 (UniProt Q9UBV8)
inactive: alvocidib 0.027 | Tubastatin A 0.097 | [1] 0.029 | defactinib 0.087 | [2] 0.029 | encorafenib 0.039 | [3] -0.034 | alisertib -0.017 | [4] 0.029 | gefitinib -0.02 | lapatinib 0.019 | pictilisib 0.041 | crizotinib -0.002 | [5] 0.051 | duvelisib -0.004 | gandotinib -0.055 | tozasertib 0.032 | doramapimod -0.01 | bafetinib -0.027 | [6] 0.051

PGLS (UniProt O95336)
UniProt O95336, sequence (O95336 whole entry, looked up): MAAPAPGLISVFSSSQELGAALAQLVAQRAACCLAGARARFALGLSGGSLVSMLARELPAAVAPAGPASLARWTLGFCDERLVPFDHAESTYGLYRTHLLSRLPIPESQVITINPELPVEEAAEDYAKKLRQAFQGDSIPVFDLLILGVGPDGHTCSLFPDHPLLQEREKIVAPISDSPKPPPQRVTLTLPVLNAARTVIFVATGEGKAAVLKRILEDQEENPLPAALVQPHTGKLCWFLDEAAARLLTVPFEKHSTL
inactive: alvocidib 0.177 | Tubastatin A 0.09 | [1] 0.061 | defactinib 0.231 | [2] 0.016 | encorafenib 0.017 | [3] 0.019 | alisertib 0.03 | [4] -0.087 | gefitinib -0.163 | lapatinib 0.068 | pictilisib 0.011 | crizotinib 0 | [5] 0.206 | duvelisib 0.033 | gandotinib -0.084 | tozasertib 0.008 | doramapimod 0.004 | bafetinib -0.031 | [6] -0.14

PDE2A (UniProt O00408)
inactive: alvocidib 0.038 | Tubastatin A 0.275 | [1] 0.044 | defactinib -0.24 | [2] 0.028 | encorafenib 0.11 | [3] -0.019 | alisertib 0.014 | [4] 0.048 | gefitinib -0.01 | lapatinib 0.005 | pictilisib 0 | crizotinib 0.074 | [5] 0.05 | duvelisib -0.042 | gandotinib 0.138 | tozasertib 0.049 | doramapimod -0.057 | bafetinib 0.051 | [6] 0.041

PRKD2 isoform 3 (UniProt Q9BZL6)
UniProt Q9BZL6, sequence (Q9BZL6 whole entry, looked up): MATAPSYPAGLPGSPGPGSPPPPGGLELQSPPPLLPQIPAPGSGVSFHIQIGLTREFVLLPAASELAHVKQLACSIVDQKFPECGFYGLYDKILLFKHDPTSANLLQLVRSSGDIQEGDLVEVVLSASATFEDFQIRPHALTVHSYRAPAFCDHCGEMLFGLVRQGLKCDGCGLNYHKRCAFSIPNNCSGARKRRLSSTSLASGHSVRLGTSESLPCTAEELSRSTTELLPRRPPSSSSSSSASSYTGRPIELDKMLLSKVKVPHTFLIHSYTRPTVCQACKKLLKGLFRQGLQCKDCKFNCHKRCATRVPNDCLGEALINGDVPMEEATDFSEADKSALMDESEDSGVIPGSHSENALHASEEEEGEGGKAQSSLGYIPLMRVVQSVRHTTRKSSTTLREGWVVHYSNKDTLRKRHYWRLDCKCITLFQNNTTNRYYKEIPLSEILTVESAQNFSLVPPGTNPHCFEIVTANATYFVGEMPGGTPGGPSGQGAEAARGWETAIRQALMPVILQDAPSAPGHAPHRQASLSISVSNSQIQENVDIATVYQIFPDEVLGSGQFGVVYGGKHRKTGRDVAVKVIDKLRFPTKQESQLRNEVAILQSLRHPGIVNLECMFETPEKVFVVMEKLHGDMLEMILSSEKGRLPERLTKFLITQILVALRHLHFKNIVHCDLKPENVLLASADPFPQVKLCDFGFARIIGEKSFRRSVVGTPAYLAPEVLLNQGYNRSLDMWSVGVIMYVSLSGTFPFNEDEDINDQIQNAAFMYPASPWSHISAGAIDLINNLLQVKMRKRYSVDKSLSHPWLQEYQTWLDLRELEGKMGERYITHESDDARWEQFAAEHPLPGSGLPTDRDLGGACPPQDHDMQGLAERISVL
inactive: alvocidib 0.01 | Tubastatin A -0.145 | [1] -0.125 | defactinib 0.24 | [2] 0.024 | encorafenib 0.091 | [3] -0.001 | alisertib -0.028 | [4] 0.238 | gefitinib -0.165 | lapatinib 0.087 | pictilisib -0.009 | crizotinib -0.043 | [5] -0.047 | duvelisib 0.05 | gandotinib -0.15 | tozasertib 0.019 | doramapimod -0.002 | bafetinib 0.02 | [6] -0.01

PLA2G4B isoform 6 (UniProt P0C869)
UniProt P0C869, sequence (P0C869 whole entry, looked up): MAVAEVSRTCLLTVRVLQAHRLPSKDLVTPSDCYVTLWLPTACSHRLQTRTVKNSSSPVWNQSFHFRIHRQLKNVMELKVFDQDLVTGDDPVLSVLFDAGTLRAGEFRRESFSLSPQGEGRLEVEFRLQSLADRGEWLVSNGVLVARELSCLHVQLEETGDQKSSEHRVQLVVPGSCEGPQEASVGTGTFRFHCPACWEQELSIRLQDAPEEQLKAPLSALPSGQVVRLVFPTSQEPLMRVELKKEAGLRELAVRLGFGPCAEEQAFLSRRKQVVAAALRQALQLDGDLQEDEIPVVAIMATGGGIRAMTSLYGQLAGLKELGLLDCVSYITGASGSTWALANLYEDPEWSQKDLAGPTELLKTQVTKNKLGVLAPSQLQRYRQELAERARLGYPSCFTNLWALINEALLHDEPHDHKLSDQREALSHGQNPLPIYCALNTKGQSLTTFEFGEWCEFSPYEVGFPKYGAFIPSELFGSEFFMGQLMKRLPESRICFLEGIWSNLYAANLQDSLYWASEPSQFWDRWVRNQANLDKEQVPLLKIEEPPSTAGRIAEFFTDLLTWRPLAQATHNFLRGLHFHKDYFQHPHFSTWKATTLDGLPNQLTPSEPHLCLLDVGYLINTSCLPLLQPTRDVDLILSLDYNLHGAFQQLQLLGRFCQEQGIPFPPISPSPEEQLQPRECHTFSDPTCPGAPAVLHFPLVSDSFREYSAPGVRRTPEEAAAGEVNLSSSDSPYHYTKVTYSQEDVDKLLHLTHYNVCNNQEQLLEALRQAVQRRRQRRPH
inactive: alvocidib -0.035 | Tubastatin A 0.054 | [1] -0.032 | defactinib 0.024 | [2] 0.051 | encorafenib 0.09 | [3] 0.177 | alisertib -0.009 | [4] 0.073 | gefitinib 0.115 | lapatinib -0.001 | pictilisib -0.032 | crizotinib -0.49 | [5] -0.015 | duvelisib -0.038 | gandotinib 0.069 | tozasertib -0.009 | doramapimod 0 | bafetinib -0.133 | [6] 0.086

PRKCSH isoform 2 (UniProt P14314)
UniProt P14314, sequence (P14314 whole entry, looked up): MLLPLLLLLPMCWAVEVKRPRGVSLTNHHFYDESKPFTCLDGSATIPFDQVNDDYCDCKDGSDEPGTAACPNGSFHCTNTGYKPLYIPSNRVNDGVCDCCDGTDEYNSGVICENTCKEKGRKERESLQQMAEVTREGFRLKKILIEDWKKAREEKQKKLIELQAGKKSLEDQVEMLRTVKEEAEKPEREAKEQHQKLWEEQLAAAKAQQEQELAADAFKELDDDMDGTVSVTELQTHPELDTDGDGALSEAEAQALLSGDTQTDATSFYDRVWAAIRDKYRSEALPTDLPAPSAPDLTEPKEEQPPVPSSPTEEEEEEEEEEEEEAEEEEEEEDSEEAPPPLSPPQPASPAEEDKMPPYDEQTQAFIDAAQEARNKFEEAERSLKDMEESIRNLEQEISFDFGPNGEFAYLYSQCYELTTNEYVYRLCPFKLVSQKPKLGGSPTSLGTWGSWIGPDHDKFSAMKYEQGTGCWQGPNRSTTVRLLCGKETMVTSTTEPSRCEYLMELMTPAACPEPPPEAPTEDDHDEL
inactive: alvocidib -0.124 | Tubastatin A 0.002 | [1] -0.078 | defactinib -0.011 | [2] -0.05 | encorafenib 0.039 | [3] -0.013 | alisertib -0.079 | [4] -0.042 | gefitinib 0.092 | lapatinib 0.132 | pictilisib 0.072 | crizotinib -0.016 | duvelisib 0.174 | gandotinib 0.293 | tozasertib 0.092 | doramapimod 0.136 | bafetinib 0.055 | [6] 0.24
active: [5] -0.622

PIK3C3 (UniProt Q8NEB9)
inactive: alvocidib -0.081 | Tubastatin A 0.02 | [1] -0.019 | defactinib -0.004 | [2] -0.046 | encorafenib -0.016 | [3] 0.015 | alisertib 0.012 | [4] 0.048 | gefitinib -0.037 | lapatinib -0.066 | pictilisib 0.041 | crizotinib -0.009 | [5] -0.137 | duvelisib 0.107 | tozasertib -0.042 | doramapimod -0.005 | bafetinib -0.013 | [6] 0.133
active: gandotinib 0.272

PIK3R1 (UniProt P27986)
inactive: alvocidib 0.032 | Tubastatin A -0.037 | [1] 0.075 | defactinib -0.066 | [2] -0.039 | encorafenib -0.025 | [3] -0.111 | alisertib 0.078 | [4] 0.023 | gefitinib -0.045 | lapatinib 0.002 | pictilisib 0.374 | crizotinib -0.015 | [5] 0.033 | gandotinib 0.171 | tozasertib 0.039 | doramapimod -0.02 | bafetinib 0.007 | [6] -0.011
active: duvelisib 0.534

PCYT1B (UniProt Q9Y5K3)
UniProt Q9Y5K3, sequence (Q9Y5K3 whole entry, looked up): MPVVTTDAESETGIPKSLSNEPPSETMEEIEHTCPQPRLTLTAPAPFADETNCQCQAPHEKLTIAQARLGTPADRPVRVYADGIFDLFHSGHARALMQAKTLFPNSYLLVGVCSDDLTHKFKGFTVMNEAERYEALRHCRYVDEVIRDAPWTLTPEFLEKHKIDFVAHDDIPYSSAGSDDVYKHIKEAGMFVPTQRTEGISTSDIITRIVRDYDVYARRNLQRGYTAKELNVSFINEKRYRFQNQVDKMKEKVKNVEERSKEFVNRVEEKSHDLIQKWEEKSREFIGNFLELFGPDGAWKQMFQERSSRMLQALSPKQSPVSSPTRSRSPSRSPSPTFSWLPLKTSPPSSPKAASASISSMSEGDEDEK
active: [6] 0.239
inactive: alvocidib -0.007 | Tubastatin A -0.023 | [1] 0.033 | defactinib 0.01 | [2] 0.086 | encorafenib 0.047 | [3] -0.025 | alisertib 0.033 | [4] -0.02 | gefitinib 0.033 | lapatinib 0.008 | pictilisib 0.004 | crizotinib 0.025 | [5] -0.044 | duvelisib -0.007 | gandotinib 0.193 | tozasertib 0.008 | doramapimod -0.003 | bafetinib -0.127

PPP4R2 (UniProt Q9NY27)
UniProt Q9NY27, sequence (Q9NY27 whole entry, looked up): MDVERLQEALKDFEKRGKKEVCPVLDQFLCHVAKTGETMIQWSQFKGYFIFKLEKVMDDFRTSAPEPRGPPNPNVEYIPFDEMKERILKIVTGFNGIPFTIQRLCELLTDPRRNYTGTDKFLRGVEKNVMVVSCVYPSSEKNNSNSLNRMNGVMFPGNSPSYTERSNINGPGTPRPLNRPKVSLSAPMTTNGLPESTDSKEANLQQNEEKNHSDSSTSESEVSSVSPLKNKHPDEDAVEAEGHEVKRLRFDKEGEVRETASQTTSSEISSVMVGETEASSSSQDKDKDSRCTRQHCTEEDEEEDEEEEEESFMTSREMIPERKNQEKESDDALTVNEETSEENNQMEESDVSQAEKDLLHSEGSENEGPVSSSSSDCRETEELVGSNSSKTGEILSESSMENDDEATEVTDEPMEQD
inactive: alvocidib 0.021 | Tubastatin A 0.013 | [1] 0.018 | defactinib 0.015 | [2] 0.014 | encorafenib 0.025 | [3] -0.014 | alisertib -0.058 | [4] -0.002 | gefitinib -0.01 | lapatinib 0.057 | pictilisib -0.003 | crizotinib 0.023 | [5] 0.159 | duvelisib 0.003 | gandotinib -0.011 | tozasertib -0.007 | doramapimod -0.022 | bafetinib 0.021 | [6] -0.048
